The panel holds about 83,000 compounds, 20% with a hit somewhere; the sample as a whole holds those more often.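 Plates (96-well) were seeded with cells, treated with compound at one concentration, and incubated for 48 hours before percent growth was determined.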 Values without a mark were called inactive. Active and inactive are the calls of the source. The calls were made as follows: active = growth percent below 10; inactive = the rest.

Test systems include SR leukemia; RPMI-8226 leukemia; OVCAR-8 ovarian; OVCAR-5 ovarian; OVCAR-4 ovarian; SK-OV-3 ovarian; IGROV1 ovarian; OVCAR-3 ovarian; HS 578T breast; NCI/ADR-RES ovarian; T-47D breast; BT-549 breast; SW-620 colon; MCF7 breast; HCT-116 colon; HCC-2998 colon; KM12 colon; MDA-MB-468 breast; MDA-MB-435 melanoma.
Common to all, as to assay: NCI-60 one-dose screen, 48 h (100 = growth as untreated, 0 = no growth, -100 = all killed)
Common to all, as to settings: 10 µM unless noted

In the case of `COc1cc(/C=C/C(=O)c2cnn(-c3cc(=O)[nH]c4ccc(Cl)cc34)c2C)cc(OC)c1OC`, the growth was -11.6% (active) in the experiment with SR leukemia; -31.7% (active) in the experiment on RPMI-8226 leukemia; -0.426% (active) in the experiment on OVCAR-8 ovarian; -52.3% (active) with OVCAR-5 ovarian; 17.7% with OVCAR-4 ovarian; -6.03% (active) with SK-OV-3 ovarian. Besides, the growth in the experiment on IGROV1 ovarian is -35.3% (active); in the experiment with OVCAR-3 ovarian, -61.7% (active); with HS 578T breast it was 23.9%; in the experiment on NCI/ADR-RES ovarian, -20.3% (active); with T-47D breast, -31.4% (active); in the experiment with BT-549 breast it was -47% (active). The growth with SW-620 colon was -45.8% (active); in the experiment on MCF7 breast it was -37.6% (active); with HCT-116 colon it was -67.6% (active); with HCC-2998 colon it was -93.5% (active); with KM12 colon, -28.4% (active); in the experiment on MDA-MB-468 breast it was -83.1% (active).

Turning to `O=C(N/N=C/c1occc1Br)c1[nH]c2ccc(Br)cc2c1-c1ccccc1`, the growth in the experiment with SR leukemia is -9.6% (active); in the experiment on RPMI-8226 leukemia, -4.48% (active); in the experiment with OVCAR-8 ovarian it was -51.7% (active); with OVCAR-5 ovarian, -99.8% (active); in the experiment on OVCAR-4 ovarian, -87% (active); with SK-OV-3 ovarian it was -85.3% (active). In addition, the growth with IGROV1 ovarian was -92.8% (active); in the experiment with OVCAR-3 ovarian, -73.7% (active); with HS 578T breast, -28.4% (active); with NCI/ADR-RES ovarian it was -53.5% (active); with T-47D breast, -77% (active); in the experiment with BT-549 breast it was -89.4% (active). For the same compound, the growth is -86.3% (active) with SW-620 colon; -66.9% (active) in the experiment with MCF7 breast; -74.5% (active) in the experiment on HCT-116 colon; -89.6% (active) with HCC-2998 colon; -46.6% (active) with KM12 colon.

Regarding `CN(CCSSCCN1CCOCC1)C(=O)Oc1cc2c(c3ccccc13)[C@H](CCl)CN2C(=O)c1cc2cc(OCCCN3CCC3)ccc2[nH]1`, the growth was -26.2% (active) with SR leukemia; -28.5% (active) with RPMI-8226 leukemia; -15.7% (active) with OVCAR-8 ovarian; -36.7% (active) with OVCAR-5 ovarian; -28.7% (active) in the experiment with OVCAR-4 ovarian; -27.7% (active) in the experiment on SK-OV-3 ovarian. The growth in the experiment on IGROV1 ovarian was -22.1% (active); with OVCAR-3 ovarian, -46.7% (active); in the experiment with HS 578T breast, -16.8% (active); with NCI/ADR-RES ovarian it was -30.4% (active); in the experiment with T-47D breast, -41.9% (active); with BT-549 breast, -52.5% (active). Moreover, the growth in the experiment on MDA-MB-435 melanoma is -36.5% (active); with SW-620 colon, -8.71% (active); in the experiment with MCF7 breast, -60.8% (active); in the experiment with HCT-116 colon it was -49.1% (active); with HCC-2998 colon, -64.7% (active); in the experiment on MDA-MB-468 breast it was -80% (active).

As for `Cc1ccc(N=Nc2c(N)nn3c(-c4cc5cc(Br)ccc5oc4=O)ccnc23)cc1`, the growth is 50.2% with SR leukemia; 93.5% in the experiment with RPMI-8226 leukemia; 54% in the experiment with OVCAR-8 ovarian; 54.8% in the experiment on OVCAR-5 ovarian; 102% in the experiment on OVCAR-4 ovarian; 98.6% with SK-OV-3 ovarian. In addition, the growth in the experiment with IGROV1 ovarian was 45.2%; with OVCAR-3 ovarian, 108%; with HS 578T breast it was 69.4%; in the experiment with NCI/ADR-RES ovarian, 29%; in the experiment with T-47D breast, 56.4%; in the experiment on BT-549 breast it was 53%. For the same compound, the growth in the experiment with SW-620 colon was 107%; in the experiment on MCF7 breast, 51.1%; in the experiment with HCT-116 colon, 44.5%; in the experiment with HCC-2998 colon it was 87.1%; with KM12 colon it was 72.4%; in the experiment on MDA-MB-468 breast it was 73.5%.

As to `CS(=O)(=O)c1ccc(-n2nc(C(=O)NCc3ccccc3)cc2-c2ccc(Cl)cc2)cc1`, the growth is 76.7% in the experiment on SR leukemia; 56.8% with RPMI-8226 leukemia; 89.9% with OVCAR-8 ovarian; 105% in the experiment on OVCAR-5 ovarian; 71% in the experiment with OVCAR-4 ovarian; 104% in the experiment on SK-OV-3 ovarian. Besides, the growth with IGROV1 ovarian is 95.9%; in the experiment on OVCAR-3 ovarian, 99.7%; in the experiment with HS 578T breast it was 110%; in the experiment with NCI/ADR-RES ovarian it was 83.9%; in the experiment on T-47D breast it was 66.6%; with BT-549 breast, 143%. Further, the growth with SW-620 colon was 99.8%; in the experiment with MCF7 breast, 70.1%; in the experiment on HCT-116 colon, 69.6%; with HCC-2998 colon it was 99.4%; with KM12 colon it was 89.2%; in the experiment on MDA-MB-468 breast it was 86.7%.

Consider `Cc1ccc(C(=O)Nc2cc(-n3ccnc3C)cc(C(F)(F)F)c2)cc1C#Cc1cnc2cccnn12`, for which the growth in the experiment on SR leukemia was -17.9% (active); in the experiment on RPMI-8226 leukemia, -14.8% (active); with OVCAR-8 ovarian it was 18.5%; in the experiment with OVCAR-5 ovarian it was 7.14% (active); in the experiment with OVCAR-4 ovarian, 15.6%; in the experiment with SK-OV-3 ovarian, -0.287% (active). Also, the growth was 4.66% (active) with IGROV1 ovarian; 37.8% in the experiment on OVCAR-3 ovarian; -25.9% (active) with HS 578T breast; 4.26% (active) with NCI/ADR-RES ovarian; 0.344% (active) in the experiment with T-47D breast; -22.7% (active) with BT-549 breast. Further, the growth is 12.6% with SW-620 colon; 0.633% (active) in the experiment on MCF7 breast; -41.3% (active) in the experiment on HCT-116 colon; -48.7% (active) with HCC-2998 colon; 3.67% (active) with KM12 colon; -20.6% (active) in the experiment on MDA-MB-468 breast.

With `O=C(NNC(=O)c1ccc(OCc2nc3ccc(Cl)cc3[nH]2)cc1)Nc1ccc(Cl)c(C(F)(F)F)c1`, the growth in the experiment on SR leukemia was 50.3%; in the experiment on RPMI-8226 leukemia it was 35.9%; in the experiment on OVCAR-8 ovarian it was 19.1%; in the experiment with OVCAR-5 ovarian it was 76.4%; with OVCAR-4 ovarian it was 80.1%; in the experiment with SK-OV-3 ovarian it was 92.4%. In addition, the growth is 69.6% with IGROV1 ovarian; 51.8% in the experiment with OVCAR-3 ovarian; 57.2% with HS 578T breast; 95.4% in the experiment with NCI/ADR-RES ovarian; 16.4% in the experiment with T-47D breast; 64.7% in the experiment with BT-549 breast. For the same compound, the growth in the experiment on SW-620 colon was 65%; with MCF7 breast, 49.5%; with HCT-116 colon, 4.53% (active); in the experiment on HCC-2998 colon it was 73.9%; in the experiment with KM12 colon, 49.1%; in the experiment with MDA-MB-468 breast it was 22.4%.

Regarding `O=C1Nc2cc(-c3ccc(NS(=O)(=O)c4ccc(C(F)(F)F)cc4)cc3)ccc2/C1=C/c1ccc[nH]1`, the growth with SR leukemia was 4.6% (active); in the experiment on RPMI-8226 leukemia it was 26%; in the experiment on OVCAR-8 ovarian, 57%; with OVCAR-5 ovarian it was 45.1%; in the experiment with OVCAR-4 ovarian, 31.5%; in the experiment on SK-OV-3 ovarian it was 57.7%. The growth with IGROV1 ovarian is 61.3%; in the experiment on OVCAR-3 ovarian, 39.8%; in the experiment on HS 578T breast, 40.6%; in the experiment with NCI/ADR-RES ovarian it was 40.5%; in the experiment on T-47D breast, 18.1%; in the experiment on BT-549 breast it was -8.7% (active). The growth was 33.3% in the experiment with SW-620 colon; 0.78% (active) with MCF7 breast; 2.8% (active) in the experiment on HCT-116 colon; 30.5% in the experiment with HCC-2998 colon; 20.8% with KM12 colon; -26.2% (active) in the experiment with MDA-MB-468 breast.

In the case of `COc1cccc(C(N)=Nc2ccc(OCCCCCCCCn3cncn3)cc2)c1`, the growth with SR leukemia is 10.4%; in the experiment on RPMI-8226 leukemia, 14.2%; in the experiment with OVCAR-5 ovarian, 29.6%; in the experiment on OVCAR-4 ovarian, 55.5%; with SK-OV-3 ovarian, 41.7%; in the experiment on IGROV1 ovarian, 27.3%. Also, the growth in the experiment with HS 578T breast is 37.2%; in the experiment with T-47D breast, 52%; in the experiment on SW-620 colon it was 21.2%; in the experiment on MCF7 breast, 18.3%; in the experiment on HCT-116 colon, 12.5%; with HCC-2998 colon, 23.4%. The growth with MDA-MB-468 breast is 24.8%.
